Article PMC5540273 (PLoS ONE, 2017)

Each molecule was assayed on RIPK1. Conditions: concentration: 1 μM, replicates: in singlicate; n = 1.
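Further: KINOMEscan kinase panel screen.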

Q: Which “%Inh” value does the source give for `COc1ccc(Nc2ncc(C#N)c(Nc3ccccc3C(N)=O)n2)cc1N1CCN(C)CC1.Cl` [GSK1558669] here?
A: The value was 74%.

Q: `O=C(Nc1cccc(-c2nn3ncccc3c2-c2ccnc(Nc3cccc(C(F)(F)F)c3)n2)c1)c1c(F)cccc1F` [GSK299495] was tested. Which “%Inh” value did it give?
A: Its value is 8%.

Q: Which “%Inh” value does the source give for `Cc1cccc(-c2nc(Nc3ccc4ncsc4c3)c3ccccc3n2)n1` [GW867588] here?
A: The value was 0%.

Q: Which “%Inh” value does the source give for `Cl.Nc1ncnc2occ(-c3ccc(NC(=O)Nc4cc(C(F)(F)F)ccc4F)cc3)c12` [SB-707548] here?
A: Its value is 96%.

Q: For `C[C@@H](Oc1cc(-n2cnc3ccc(NC(=O)NC(C)(C)C)cc32)sc1C(N)=O)c1ccccc1Cl` [GSK346294], which “%Inh” value is on record?
A: Its value is 21%.

Q: Which “%Inh” value does the source give for `c1ccc(-c2cc(-c3c[nH]nc3-c3ccccn3)ccn2)cc1` [GW576604] here?
A: Its value is 0%.

Q: `Cc1nnc(-c2ccc3occ(-c4ccc(C(C)O)cc4)c3c2)o1` (stereo not shown) was tested. Which “%Inh” value did it give?
A: Its value is 1%.

Q: With `CC(C)Oc1ccc2c(-c3ccnc(Nc4ccc(N5CCN(C)CC5)cc4)n3)cnn2n1` [GW696155] as the molecule, how does the “%Inh” value read?
A: The value was 40%.

Q: How did the “%Inh” value turn out when `NS(=O)(=O)c1cccc(-c2ccc3ncc(N4CCOCC4)nc3c2)c1` [GSK1535721] was run?
A: Its value is 19%.

Q: `Fc1ccc(-c2ncn(CCCN3CCOCC3)c2-c2ccccn2)cc1` [SB-211742] was tested. Which “%Inh” value did it give?
A: Its value is 0%.

Q: How did the “%Inh” value turn out when `CN(C1=C(c2ccccc2)C(=O)NC1=O)c1ccccc1` [SB-334860] was run?
A: The value was 30%.

Q: `CCc1nc(-c2cccc(C)c2)c(-c2ccnc(NCc3ccccc3)c2)s1` was tested. Which “%Inh” value did it give?
A: Its value is 0%.

Q: With `O=C(NCCNc1ccnc(Nc2ccc(F)cc2)n1)Nc1ccccc1F` [GSK1379880] as the molecule, how does the “%Inh” value read?
A: The value was 0%.
